Assay outcomes: PubChem, several laboratories
CYP2C9 inh – blockers of cytochrome P450 2C9 activity – biochemical, luminescence, ADME assay, primary screen. P11712. CYP2C9 Supersomes, luciferin-H conversion. inhibition, % at 5 µM. actives 20% (n = 96,000). AID 777, 2007;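 active = blocking of liver enzyme CYP2C9 beyond about 50% at 5 µM, limit read from the data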
CYP2C19 activ – human CYP2C19 activators, primary screen, biochemical, luminescence. AID 1025, 2008. recombinant CYP2C19, luciferin-H EGE luminescence; hits give high values; 0 = fully inhibited enzyme, 1 = untreated enzyme. activation factor at 5 µM. 96,000 tested, under 10 active. Cytochrome P450 2C19 (Homo sapiens), P33261;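 active = activation factor of at least 2 at 5 µM in the primary screen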
CYP2C19 inh – blockers of cytochrome P450 2C19 activity – biochemical, luminescence, ADME assay, primary screen; P33261; inhibition, % at 5 µM; actives 21% (n = 96,000); CYP2C19 Supersomes, luciferin-H EGE luminescence, 30 min;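 active = CYP2C19 inhibition above a set limit at 5 µM in the primary screen, cut at about 50% in these data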
CYP2C9 act – human CYP2C9 activators, primary screen, biochemical, luminescence. Cytochrome P450 2C9 (Homo sapiens), P11712. recombinant CYP2C9, luciferin-H conversion; hits give high values; factor 1 = untreated enzyme, 0 = blocked. activation factor at 5 µM. actives 1.4% (n = 96,000). AID 1024, 2008;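 active = activation factor of 2 or more for CYP2C9 at a 5 µM dose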
Cav3 T inh – Cav3.2 calcium influx blockers – cell-based, Fluo-4 calcium fluorescence, FDSS, MLSMR library, primary screen; Voltage-dependent T-type calcium channel subunit alpha-1H (Homo sapiens), O95180; actives 4% (n = 100,000); Cav3.2-expressing cells; hits give low values; B-score at 10 µM; AID 449739, 2010;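 active = single-dose well whose peak fluorescence ratio is a statistical outlier from its plate by either plate-standardised score or position-corrected B-score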
Target sequence (O95180 whole entry, looked up): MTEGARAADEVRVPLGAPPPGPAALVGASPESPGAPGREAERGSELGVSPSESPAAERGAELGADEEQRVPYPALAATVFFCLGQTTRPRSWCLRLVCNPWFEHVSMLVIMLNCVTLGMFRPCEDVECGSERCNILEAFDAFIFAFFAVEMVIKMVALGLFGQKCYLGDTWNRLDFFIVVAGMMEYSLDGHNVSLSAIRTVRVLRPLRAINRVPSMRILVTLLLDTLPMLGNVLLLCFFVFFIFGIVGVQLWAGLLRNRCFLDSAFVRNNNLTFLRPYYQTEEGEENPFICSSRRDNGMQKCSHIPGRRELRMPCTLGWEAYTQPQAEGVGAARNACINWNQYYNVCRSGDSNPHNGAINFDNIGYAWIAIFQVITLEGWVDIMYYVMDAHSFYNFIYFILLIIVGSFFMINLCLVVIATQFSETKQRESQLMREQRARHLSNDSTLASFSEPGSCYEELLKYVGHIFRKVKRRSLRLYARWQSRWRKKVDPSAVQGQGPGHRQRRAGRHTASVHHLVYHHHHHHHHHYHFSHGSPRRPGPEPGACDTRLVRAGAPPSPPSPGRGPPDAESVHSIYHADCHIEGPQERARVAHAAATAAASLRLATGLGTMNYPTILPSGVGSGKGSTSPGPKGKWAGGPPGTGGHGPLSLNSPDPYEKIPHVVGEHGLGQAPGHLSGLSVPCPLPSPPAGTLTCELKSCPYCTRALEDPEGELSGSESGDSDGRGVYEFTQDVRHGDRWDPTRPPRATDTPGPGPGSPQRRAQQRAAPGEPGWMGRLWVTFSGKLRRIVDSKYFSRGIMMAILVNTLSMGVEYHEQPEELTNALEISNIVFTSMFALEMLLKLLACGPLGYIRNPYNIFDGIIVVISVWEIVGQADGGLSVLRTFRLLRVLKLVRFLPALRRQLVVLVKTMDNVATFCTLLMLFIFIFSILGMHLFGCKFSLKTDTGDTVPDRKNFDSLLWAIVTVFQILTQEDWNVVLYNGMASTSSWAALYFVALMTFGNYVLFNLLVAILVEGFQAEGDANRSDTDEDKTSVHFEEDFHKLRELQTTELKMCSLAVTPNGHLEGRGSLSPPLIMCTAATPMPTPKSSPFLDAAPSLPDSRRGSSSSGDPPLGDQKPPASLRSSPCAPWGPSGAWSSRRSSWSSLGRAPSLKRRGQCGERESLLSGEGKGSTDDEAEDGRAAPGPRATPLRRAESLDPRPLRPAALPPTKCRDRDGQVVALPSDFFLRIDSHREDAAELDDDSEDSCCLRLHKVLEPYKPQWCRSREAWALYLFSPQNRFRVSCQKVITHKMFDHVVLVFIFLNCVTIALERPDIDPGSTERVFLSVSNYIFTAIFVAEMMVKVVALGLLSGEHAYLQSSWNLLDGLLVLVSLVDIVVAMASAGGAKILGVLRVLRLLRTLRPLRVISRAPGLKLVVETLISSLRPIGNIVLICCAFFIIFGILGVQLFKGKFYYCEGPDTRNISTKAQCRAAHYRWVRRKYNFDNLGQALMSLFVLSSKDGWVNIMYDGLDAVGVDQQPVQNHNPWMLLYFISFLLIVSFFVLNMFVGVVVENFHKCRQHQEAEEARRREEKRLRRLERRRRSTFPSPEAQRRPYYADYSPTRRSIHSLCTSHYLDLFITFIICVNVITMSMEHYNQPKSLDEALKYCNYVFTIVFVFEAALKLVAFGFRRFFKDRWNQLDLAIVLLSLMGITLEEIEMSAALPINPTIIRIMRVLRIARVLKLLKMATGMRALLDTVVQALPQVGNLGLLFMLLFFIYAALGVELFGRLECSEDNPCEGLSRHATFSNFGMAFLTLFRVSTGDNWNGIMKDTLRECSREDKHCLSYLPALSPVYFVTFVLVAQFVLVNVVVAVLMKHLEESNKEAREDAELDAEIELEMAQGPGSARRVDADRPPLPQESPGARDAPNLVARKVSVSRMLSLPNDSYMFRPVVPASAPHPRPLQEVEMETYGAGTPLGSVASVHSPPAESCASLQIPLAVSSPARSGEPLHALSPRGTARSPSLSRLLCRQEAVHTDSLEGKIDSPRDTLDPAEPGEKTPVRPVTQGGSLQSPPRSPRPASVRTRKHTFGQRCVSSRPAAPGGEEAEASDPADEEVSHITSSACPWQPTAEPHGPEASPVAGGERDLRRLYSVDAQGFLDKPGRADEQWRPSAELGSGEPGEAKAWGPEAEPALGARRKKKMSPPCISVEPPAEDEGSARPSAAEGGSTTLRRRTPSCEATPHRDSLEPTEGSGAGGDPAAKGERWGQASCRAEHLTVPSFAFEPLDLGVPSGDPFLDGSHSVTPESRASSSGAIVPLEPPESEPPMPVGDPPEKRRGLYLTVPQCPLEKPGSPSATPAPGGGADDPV
Each line names hits and unclear results; the compound was inactive in the other large screens. This is a sample that favours compounds with a hit; in the whole collection about 27% have one here.

CCN(CC)S(=O)(=O)c1ccc(NC(=O)c2c(-c3ccccc3)noc2C)cc1	CYP2C19 inh 65
CCCCNCc1cccn1-c1ccccc1	none (no result: CYP2C9 inh, CYP2C19 activ, CYP2C19 inh, CYP2C9 act)
CC(C)(C)Nc1nc2nonc2nc1NC(C)(C)C	none
CCn1c(SCC(=O)N/N=C/c2ccc(OC)c(OC)c2)nc2ccccc21	none
CCn1nnc(-c2ccccc2NC(=O)c2cc(OC)c(OC)c(OC)c2)n1	CYP2C9 inh 93
COc1ccccc1CN(CC(=O)NCc1ccco1)C(=O)CNS(=O)(=O)c1ccccc1	none
O=C(Nc1cccnc1)C1CCCN(S(=O)(=O)c2ccccc2)C1 (stereo not drawn)	CYP2C19 inh 64
CCCCCCCCSc1nnc(CSc2nc3nc(C)cc(C)n3n2)o1	none
O=C(O)c1ccccc1NS(=O)(=O)c1cccc2cccnc12	none
CCOC(=O)/C(C#N)=C1/C=CN(Cc2ccccc2)C=N1	CYP2C9 inh 57, CYP2C19 inh 68
Cc1ccc(N=Nc2c(N)[nH]n3c(=O)cc(-c4ccccc4)nc23)cc1	Cav3 T inh -7.5
COCCn1c(-c2ccccc2)cnc1N	none
O=S(=O)(NCc1ccco1)N1CCCCCC1	CYP2C19 inh 63.0
O=C(O)C(NC(=O)c1ccccc1)=C(Cl)Cl	none (no result: CYP2C9 inh, CYP2C19 activ, CYP2C19 inh, CYP2C9 act)
COc1ccc(Cc2c(O)nc[nH]c2=O)cc1	none
COc1cccc(OC)c1C(=O)Nc1ccc2c3c(cccc13)CC2	none (no result: CYP2C9 inh, CYP2C19 activ, CYP2C19 inh, CYP2C9 act)
COc1ccc(Cl)cc1C(=O)NCC(C)C	CYP2C9 act 3.1
CCn1c2ccccc2c2nnc(SCc3ccc(C(=O)OC)o3)nc21	none
CN(CC(=O)N1CCN(c2cccc(Cl)c2)CC1)S(=O)(=O)c1cccs1	CYP2C9 inh 81, CYP2C19 inh 82
CCOC(=O)c1c(-c2ccc(C)o2)csc1NC(=O)COC(=O)c1cccs1	none (no result: CYP2C9 inh, CYP2C19 activ, CYP2C19 inh, CYP2C9 act)
CCCCNC(=O)CSc1cc(=O)n(C)c2ccccc12	none
CCOC(=O)c1ccccc1NC(=O)Nc1ccc(OC)c(OC)c1	none
Nc1n[nH]c(S(=O)(=O)CCCc2ccccc2)n1	CYP2C19 inh 70
Cc1cc2c3c(c1)C1(C(=O)N3C(C)(C)CC2C)C(C#N)=C(N)Oc2cc(O)ccc21 (stereo not drawn)	CYP2C9 inh 89.7, CYP2C19 inh 79.0
Cc1onc(-c2ccccc2Cl)c1C(=O)N1CCN=C1SCc1cccnc1	CYP2C9 inh 93.8, CYP2C19 inh 97.4
C=CCN1C(=O)C2C(C(=O)NC)C3(C)C=CC2(O3)C1C(=O)NCc1ccc(OC)cc1 (stereo not drawn)	none
O=C(COC(=O)CNS(=O)(=O)c1ccccc1)Nc1ccc(Cl)cn1	none
O=C(CNC(=O)c1ccc(Br)cc1)NCCc1nc2ccccc2[nH]1	CYP2C9 inh 58
CCOC(=O)NC(=O)/C(C#N)=N\Nc1ccc(Cl)cc1	Cav3 T inh -5.09
S=c1[nH]nc(-c2ccc3ccccc3n2)o1	CYP2C9 inh 53
Cc1cccc2cc(C(c3nnnn3CC3CCCO3)N3CCCc4ccccc43)c(=O)[nH]c12 (stereo not drawn)	CYP2C9 inh 56
CCOC(=O)c1cc2sc(C)cc2n1CC(=O)NCCc1ccccc1	CYP2C19 inh 100
Cc1ccccc1C(O)c1ccccn1 (stereo not drawn)	none
CC(C)n1cc(C(=O)c2cc(Br)ccc2O)cc(C#N)c1=O	CYP2C9 inh 88, CYP2C19 inh 98
COCc1[nH]nc2c1C(c1cc(OC)c(O)c(OC)c1)C(C#N)=C(N)O2 (stereo not drawn)	none
CSC1=NCCN1C(=O)c1c(-c2ccccc2Cl)noc1C	CYP2C19 inh 71.2
COc1cccc(CNC(=O)c2cc3ccccn3n2)c1	CYP2C19 inh 66
O=C(NC1CCN(Cc2ccccc2)CC1)C1CCCN(S(=O)(=O)c2cccc3nonc23)C1 (stereo not drawn)	CYP2C19 inh 53.1 (no result: Cav3 T inh)
Cc1c(C(=O)NC2=NCCS2)oc2ccccc12	CYP2C19 inh 61
O=C(CN(Cc1ccc2c(c1)OCO2)C(=O)CSc1nc2ccccc2o1)NC1CCCCC1	CYP2C9 inh 96.0, CYP2C19 inh 97.5, Cav3 T inh -3.93
Cc1cccc(-c2oc3ccc(-c4ccc5c(c4)OCO5)cc3c2-c2ccc(OC3CCCCO3)cc2)c1 (stereo not drawn)	none (no result: CYP2C9 inh, CYP2C19 activ, CYP2C19 inh, CYP2C9 act)
O=C(NC1CCCC1)C(c1ccccc1)N(Cc1ccco1)C(=O)Cc1cccs1 (stereo not drawn)	Cav3 T inh -6.2 (no result: CYP2C9 inh, CYP2C19 activ, CYP2C19 inh, CYP2C9 act)
Cn1c(N)c(C(=O)CSc2ccc3c(c2)OCCO3)c(=O)n(C)c1=O	none (no result: Cav3 T inh)
CCOC(=O)C1=C(C)NC2=C(C(=O)c3ccccc32)C1c1cccnc1 (stereo not drawn)	none
O=C(NCc1ccc2c(c1)OCO2)c1cc2ccccc2oc1=O	none (no result: CYP2C9 inh, CYP2C19 activ, CYP2C19 inh, CYP2C9 act)
O=C(OCC(=O)N1CCN(C(=O)c2ccco2)CC1)c1cn(-c2ccccc2)nc1-c1ccccc1	CYP2C9 inh 67.6
CC(C)C(=O)Nc1ccc([N+](=O)[O-])c(C(F)(F)F)c1	none (no result: CYP2C9 inh, CYP2C19 activ, CYP2C19 inh, CYP2C9 act)
COc1ccc(NC(=O)C2CCCN(S(=O)(=O)c3cnc[nH]3)C2)cc1 (stereo not drawn)	CYP2C9 inh 62
Cc1c(C#N)c(N)c(C(=O)c2ccccc2)n1Cc1ccccc1	CYP2C9 inh 75.8, CYP2C19 inh 99.3
CC1=C(C(=O)OC(C)C)C(C)NC(=O)N1 (stereo not drawn)	none
COc1ccc(CCc2cc(OC)cc(=O)o2)cc1	none (no result: CYP2C9 inh, CYP2C19 activ, CYP2C19 inh, CYP2C9 act)
O=C(CCC1CCCC1)c1c(O)c2ccccc2oc1=O	Cav3 T inh -7.97
CCOC(=O)c1ccc(NC(=S)NNC(=O)C2(C)CC2(Cl)Cl)cc1 (stereo not drawn)	none (no result: CYP2C9 inh, CYP2C19 activ, CYP2C19 inh, CYP2C9 act)
CC(c1ccccc1F)n1cc(C(=O)NCCc2ccco2)nn1 (stereo not drawn)	CYP2C9 inh 58
O=C(CN1C2CCC1CC(NC(=O)Nc1ccccc1)C2)NCc1ccco1 (stereo not drawn)	none
Cn1c(=O)c2c(ncn2C)n(C)c1=O	none (no result: CYP2C9 inh, CYP2C19 activ, CYP2C19 inh, CYP2C9 act)
CC(C)(C)c1ccc(C(=O)N2CCC(C(=O)NCc3ccncc3)CC2)cc1	CYP2C9 inh 55
CCOc1cccc(NC(=O)Cc2cccs2)c1	CYP2C9 inh 58, CYP2C19 inh 86
CCCCn1c(=N)n(CC(O)COc2ccccc2)c2ccccc21 (stereo not drawn)	none
O=C(Nn1cnnc1)C(Sc1ccccc1)c1ccccc1 (stereo not drawn)	CYP2C9 inh 74, CYP2C19 inh 61
O=C(NCC1CCCO1)c1onc(CSc2cccc3ccccc23)c1C(=O)O (stereo not drawn)	CYP2C9 inh 82
CNc1sc(C(=O)c2ccc(F)cc2)c(N)c1-c1nc2ccccc2s1	none
CCC(=O)NC(=S)Nc1cccc(C(C)=O)c1	none
Nc1ccccc1OCCOCCOCCOc1ccccc1N	CYP2C9 inh 60, CYP2C19 inh 75
